Results taken from PubChem BioAssay (Tox21).
Inconclusive results are not listed. Where a call stands in place of a potency, no number is given. Calls of active or inactive are those of the source. The call rests on the fitted dose curve.

Assay: qHTS assay to identify small molecule agonists of the hypoxia (HIF-1) signaling pathway - cell viability counter screen (AID 1224844); further: nearly all actives have a fitted effect of over 50% in size
Conditions: HRE-bla ME-180 viability, CellTiter-Glo luminescence, 17 h; series mostly up to 76.8 µM
Source text: National Center for Advancing Translational Sciences [NCATS]
NIH Chemical Genomics Center [NCGC]
U.S. Environmental Protection Agency [EPA]
National Institutes of Environmental Health Sciences [NIEHS]
National Toxicology Program [NTP]
U.S. Food and Drug Administration [FDA]
Hypoxia-inducible factor-1 (HIF-1) is the major hypoxia-regulated transcription factor that controls cellular responses to low oxygen concentration. HIF-1 is composed of two subunits: hypoxia responsive HIF-1-alpha and constitutively expressed HIF-1-beta, which is also known as aryl hydrocarbon receptor nuclear translocator. During hypoxic conditions, HIF-1-alpha heterodimerizes with HIF-1-beta and translocates into the nucleus where the HIF-1 complex binds to the hypoxia-response element (HRE) and activates expression of target genes such as VEGF (vascular endothelial growth factor). The HIF-1 pathway is essential to normal growth and development, and is involved in the pathophysiology of cancer, inflammation, and ischemia.
Using a beta-lactamase reporter-gene under control of the hypoxia response element, a cell-based assay [CellSensor(TM) HRE-bla ME-180 from Life Technologies, Carlsbad, CA] was used to measure hypoxia-induced signaling. Tox21 10K library compounds were measured for their ability to induce the reporter gene activity. The cytotoxicity of the Tox21 compound library against HRE-bla ME-180 cell line was tested in parallel by measuring cell viability using CellTiter-Glo assay (Promega, Madison, WI) in the same assay wells.
Tox21 Assay Protocol Summary:
HRE-bla ME-180 cells were dispensed at 2,000 cells per well in 6 uL of assay medium containing 0.5% dialyzed FBS into black wall/clear-bottom 1536-well plates using a Multidrop Combi (Thermo Scientific, Waltham, MA) dispenser. After the assay plates were incubated at 37C and 5% CO2 for 5 hrs, 23 nL of compounds dissolved in DMSO, positive controls or DMSO only was transferred to each well of the assay plate using a Pintool station (Kalypsys, San Diego, CA). The assay plates were incubated at 37C and 5% CO2 for 17 hrs. One uL of LiveBLAzerTM B/G FRET substrate (CCF4-AM) (Life Technologies) was added to each well using a Flying Reagent Dispenser (FRD, Aurora Discovery, San Diego, CA). After 2 hr incubation at room temperature, fluorescence intensity (405 nm excitation, 460 nm and 530 nm emissions) was measured using an Envision plate reader (PerkinElmer, Shelton, CT). For cytotoxicity, 4 ul/well of CellTiter-Glo reagent was added into the assay plates using an FRD. After 30 min incubation at room temperature, the luminescence intensity was measured using a ViewLux plate reader (PerkinElmer).

Question: With `CC(C(=O)O)c1cccc(Oc2ccccc2)c1` (stereo not given) as the compound, how does the Potency read?
Answer: The Potency was “inactive”.

Question: For `CCC(=O)OCc1ccccc1`, which Potency is on record?
Answer: The Potency was “inactive”.

Question: Which Potency does the source give for `Nc1ccn([C@@H]2O[C@H](CO)[C@@H](O)[C@@H]2O)c(=O)n1` here?
Answer: Its Potency is “inactive”.

Question: For `C1CCC2=NCCCN2CC1`, which Potency is on record?
Answer: Its Potency is “inactive”.

Question: For `Cc1nc2ccc(CN(C)c3ccc(C(=O)N[C@@H](CCC(=O)O)C(=O)O)s3)cc2c(=O)[nH]1`, which Potency is on record?
Answer: The Potency was “inactive”.

Question: For `CC(C)NNC(=O)c1ccncc1`, which Potency is on record?
Answer: Its Potency is “inactive”.

Question: With `CC(C)(N)C#N` as the compound, how does the Potency read?
Answer: Its Potency is “inactive”.

Question: For `CC(C)(CCC(=O)O)C(=O)O`, which Potency is on record?
Answer: Its Potency is “inactive”.

Question: For `C=CCCC(=O)O`, which Potency is on record?
Answer: Its Potency is “inactive”.

Question: With `CC1=NN(c2cc(S(=O)(=O)O)ccc2Cl)C(=O)C1N=Nc1ccccc1` (stereo not given) as the compound, how does the Potency read?
Answer: Its Potency is “inactive”.

Question: With `CCCO[Si](OCCC)(OCCC)OCCC` as the compound, how does the Potency read?
Answer: Its Potency is “inactive”.

Question: For `CCCCOC(=O)CCC(C)=O`, which Potency is on record?
Answer: The Potency was “inactive”.

Question: For `CCCCCCC1CCC(=O)O1` (stereo not given), which Potency is on record?
Answer: The Potency was “inactive”.

Question: For `CC(=O)O[C@@]12CO[C@@H]1C[C@H](O)[C@@]1(C)C(=O)[C@H](O)C3=C(C)[C@@H](OC(=O)[C@H](O)[C@@H](NC(=O)OC(C)(C)C)c4ccccc4)C[C@@](O)([C@@H](OC(=O)c4ccccc4)[C@H]21)C3(C)C`, which Potency is on record?
Answer: The Potency was “inactive”.

Question: With `COc1c(N2CCNC(C)C2)c(F)cc2c(=O)c(C(=O)O)cn(C3CC3)c12` (stereo not given) as the compound, how does the Potency read?
Answer: The Potency was “inactive”.

Question: For `CCN[C@H]1C[C@H](C)S(=O)(=O)c2sc(S(N)(=O)=O)cc21`, which Potency is on record?
Answer: Its Potency is “inactive”.

Question: With `Cc1c(N)c(=O)n(-c2ccccc2)n1C` as the compound, how does the Potency read?
Answer: Its Potency is “inactive”.

Question: For `OCCc1ccccn1`, which Potency is on record?
Answer: The Potency was “inactive”.

Question: With `COc1cc(-c2ccc(=O)[nH]n2)ccc1OC(F)F` as the compound, how does the Potency read?
Answer: Its Potency is “inactive”.

Question: For `Clc1cc(Cl)c(Cl)nc1Cl`, which Potency is on record?
Answer: The Potency was “inactive”.

Question: With `CCOC(=O)C(=O)CCCCCCl` as the compound, how does the Potency read?
Answer: The Potency was “inactive”.

Question: Which Potency does the source give for `C=CCCCCCCCCC(=O)OCC` here?
Answer: The Potency was “inactive”.

Question: With `O=C(O)CCCC[P+](c1ccccc1)(c1ccccc1)c1ccccc1` as the compound, how does the Potency read?
Answer: The Potency was “inactive”.

Question: With `C[N+]1(C)CCCC(OC(=O)C(O)(c2ccccc2)c2ccccc2)C1` (stereo not given) as the compound, how does the Potency read?
Answer: Its Potency is “inactive”.

Question: Which Potency does the source give for `CCCCc1nc(Cl)c(CO)n1Cc1ccc(-c2ccccc2-c2nn[nH]n2)cc1` here?
Answer: The Potency was “inactive”.

Question: Which Potency does the source give for `CCCC(C)C(=O)OCC` (stereo not given) here?
Answer: The Potency was “inactive”.

Question: For `CC(COc1ccccc1)NN` (stereo not given), which Potency is on record?
Answer: Its Potency is “inactive”.

Question: With `NC(=O)Cc1cccc2ccccc12` as the compound, how does the Potency read?
Answer: Its Potency is “inactive”.

Question: Which Potency does the source give for `CCCCN(CCC(=O)OCC)C(C)=O` here?
Answer: The Potency was “inactive”.

Question: With `CO/N=C(\C(=O)N[C@@H]1C(=O)N2C(C(=O)O)=C(CSc3nc(=O)c(O)nn3C)CS[C@H]12)c1csc(N)n1` as the compound, how does the Potency read?
Answer: Its Potency is “inactive”.

Question: Which Potency does the source give for `CC(=O)Nc1ccc(OCC(O)CNC(C)C)cc1` (stereo not given) here?
Answer: The Potency was “inactive”.

Question: Which Potency does the source give for `COc1cccc(OC)c1C(=O)N[C@@H]1C(=O)N2[C@@H]1SC(C)(C)[C@@H]2C(=O)O` here?
Answer: Its Potency is “inactive”.

Question: For `O=C(CO)[C@@H](O)[C@H](O)[C@H](O)CO`, which Potency is on record?
Answer: The Potency was “inactive”.

Question: For `O=C(O)c1cn(C2CC2)c2cc(N3CCNCC3)c(F)cc2c1=O`, which Potency is on record?
Answer: The Potency was “inactive”.

Question: With `c1ccc(CCc2ccccc2)cc1` as the compound, how does the Potency read?
Answer: Its Potency is “inactive”.

Question: Which Potency does the source give for `CCOCC(C)O` (stereo not given) here?
Answer: Its Potency is “inactive”.

Question: For `CC(C)(C)C(=O)c1ccccc1`, which Potency is on record?
Answer: Its Potency is “inactive”.

Question: With `O=[N+]([O-])c1cncn1CCN1CCOCC1` as the compound, how does the Potency read?
Answer: Its Potency is “inactive”.

Question: For `CC(C)C1CCC(O)CC1` (stereo not given), which Potency is on record?
Answer: The Potency was “inactive”.

Question: Which Potency does the source give for `NS(=O)(=O)Cc1noc2ccccc12` here?
Answer: Its Potency is “inactive”.
